Each structure is given as a SMILES string. Records with an inconclusive call do not appear. The source made the active and inactive calls. Calls come from the whole dose curve; as a rule, active = well fitted inhibition curve with a large enough effect; inconclusive = small, poorly fitted or top-dose-only effect, or another doubt; inactive = no such curve, though single readings can be large or run the other way.

Consider 11 compounds from PubChem BioAssay AID624496 (National Center for Advancing Translational Sciences (NCATS), 2012).

Sequence of D(2) dopamine receptor (Homo sapiens) (P14416 whole entry, looked up): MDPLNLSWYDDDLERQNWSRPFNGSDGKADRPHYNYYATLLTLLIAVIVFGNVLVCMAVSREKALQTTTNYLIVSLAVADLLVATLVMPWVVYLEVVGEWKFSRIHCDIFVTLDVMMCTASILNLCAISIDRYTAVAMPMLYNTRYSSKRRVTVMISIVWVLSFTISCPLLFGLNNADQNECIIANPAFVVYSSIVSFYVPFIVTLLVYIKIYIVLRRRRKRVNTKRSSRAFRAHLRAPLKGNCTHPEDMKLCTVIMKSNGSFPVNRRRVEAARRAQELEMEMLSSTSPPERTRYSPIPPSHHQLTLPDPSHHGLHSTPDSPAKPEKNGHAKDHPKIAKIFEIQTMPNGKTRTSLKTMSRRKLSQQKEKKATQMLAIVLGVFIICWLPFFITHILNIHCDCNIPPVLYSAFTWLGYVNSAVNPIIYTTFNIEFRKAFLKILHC

The target of the assay is D(2) dopamine receptor (Homo sapiens) (UniProt P14416). Briefly: HTS Assay for Allosteric Antagonists of the Human D2 Dopamine Receptor: SAR in Primary Assay. Conditions: HEK293 T-REx D2 cells, calcium flux, dopamine EC80 antagonism; activity, negative = inhibition: at 41.8 µM (top of the series) unless noted. The source says:
Dopamine receptors (DARs) are involved in the etiology and/or therapy of a number of neuropsychiatric and endocrine disorders. For instance, all receptor-based antiparkinsonian drugs work via stimulating the D2 DAR subtype whereas all FDA-approved antipsychotic agents are antagonists of this receptor. […] There are three different types of allosteric modulators that we are seeking, two of which will stimulate or augment receptor signaling, allosteric agonists and potentiators, while the third, allosteric antagonists, will attenuate receptor signaling. The present project is looking for compound antagonism after an EC80 addition of dopamine by tracking calcium flux in a […], inducible Hek293 Trex D2 cell line, which act through an allosteric site. NIH Chemical Genomics Center [NCGC] NIH Molecular Libraries Probe Centers Network [MLPCN] MLPCN Grant: NS064831 Assay Submitter (PI): David Sibley
Freshly passaged cells are plated in 1536 well black, clear bottom plates at a density of 4000 cells/well in 3 ul of complete media containing 1x tetracycline inducer. After an overnight incubation at 30 deg C in 5% CO2, cells are loaded with 2 ul of the no wash Calcium Assay Kit (ABD Bioquest) and incubated at room temperature for 30 to 90 minutes. Agonist read: A 10 cycle (1 second/cycle) baseline measurement is taken and then the FDSS online 1536 pintool delivers 23 nl of compound library (as well as dopamine controls) to the plate. The plate is measured for kinetically at 1 cycle/sec for 180 seconds. Following the 180 second read, 1 ul of an EC80 (negative modulation assay) is delivered by an onboard pipette head. Measurements are taken kinetically for an additional 180 seconds.
(Calcium flux is commonly read through the fluorescence of an indicator in the cells.)
As to `CCN1C(=O)c2ccccc2S(=O)c2ccc(C(=O)NCc3ccc(C(C)(C)C)cc3)cc21` (stereo unspecified), the Potency was 0.353 µM (active).
The same measure, in the same setting: the figure for `CCN1C(=O)c2ccccc2S(=O)c2ccc(C(=O)NC(C)c3ccccc3)cc21` (stereo unspecified) is 0.353 µM (active); for `CN1C(=O)c2ccccc2S(=O)c2ccc(C(=O)Nc3ccccc3)cc21` (stereo unspecified) it is 0.28 µM (active); for `CCN1C(=O)c2ccccc2S(=O)c2ccc(C(=O)NCc3ccc4c(c3)OCO4)cc21` (stereo unspecified) it is 0.112 µM (active).
Consider `COc1ccc(CNC(=O)c2ccc3c(c2)N(C)C(=O)c2ccccc2S3=O)cc1` (stereo unspecified), for which the Potency was 0.112 µM (active).
The same measure, in the same setting: the figure for `CCN1C(=O)c2ccccc2[S@](=O)c2ccc(C(=O)N[C@H](C)c3ccc(Br)cc3)cc21` is 8.87 µM (active).
Regarding `CN1C(=O)c2ccccc2S(=O)c2ccc(C(=O)NCCN3CCCCC3)cc21` (stereo unspecified), the Potency is 0.112 µM (active).
On to `CCN1C(=O)c2ccccc2Sc2ccc(C(=O)NCc3ccc(OC)cc3)cc21`, for which the Potency was 0.887 µM (active).
`CCN1C(=O)c2ccccc2S(=O)c2ccc(C(=O)NCc3ccc(C(F)(F)F)cc3)cc21` (stereo unspecified): the Potency is 0.141 µM (active).
Still for that read-out and setting: the figure for `CCCN1C(=O)c2ccccc2S(=O)c2ccc(C(=O)NCc3ccc(OC)cc3)cc21` (stereo unspecified) is 1.77 µM (active).
In the case of `CCN1C(=O)c2ccccc2S(=O)(=O)c2ccc(C(=O)NCc3ccc(OC)cc3)cc21`, the activity, negative = inhibition was -113%.
